Experimental findings from the supplement of paper PMC6555819 are described below.

What all share (test): PBM binding z-score (relative to random genomic background probes); higher = stronger binding; sequences stand for … in GC…GCGATTGACAGCGTAGAATGAAGG
For assay [1], the system named is RARb homodimer (NR concentration 270 nM). The gist of the method: (§1)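 Regression normalization was applied to scanned fluorescence from custom Agilent 4×180K protein-binding microarrays. Before scanning, arrays were incubated 1 h with ligand-free nuclear receptor dimers, and binding was detected with antibodies against each partner (one per run). Binding z-scores use the random background probes as reference.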

Assay [2] concerns RARg:RXRa (NR concentration 270 nM, RXRa partner concentration 90 nM). The gist of the method: as §1
Assay [3] relates to RARg homodimer (NR concentration 270 nM). The method in brief: as §1
The test system of assay [4] is RXRa DBDmut IVT, anti-RXR (DBD mutation: RXRa K156A/R161A, NR concentration 90 nM). The gist of the method:
as §1

Assay [5] has as its system RXRa homodimer (NR concentration 180 nM). The gist of the method: as §1
Assay [6] deals with THRa:RXRa (NR concentration 90 nM, RXRa partner concentration 90 nM). The gist of the method: as §1
Assay [7] relates to THRa homodimer (NR concentration 90 nM). The method in brief:
as §1

The test system of assay [8] is VDR homodimer (NR concentration 270 nM). The method in brief: as §1

On to TCTAGCAGGCCAGAGGGTCACACAAGAGGTACGG, for which the PBM binding z-score in assay [1] stood at 3.1; in assay [2] it was 3.52; in assay [3] it was 3.05; in assay [4] it was 0.175; in assay [5] it was 4; in assay [6] it was 2.25. Besides, the values for the PBM binding z-score in assay [7] and in assay [8] were 0.165 and 0.773, respectively.

Turning to TCTCGGAGGACACGAAAGGTCAGAGTTCGACATC, the PBM binding z-score is 5.05 in assay [1]; 5.04 in assay [2]; 5.71 in assay [3]; 1.45 in assay [4]; 5.12 in assay [5]; 3.77 in assay [6]. The results for the PBM binding z-score in assay [7] and in assay [8] were 1.57 and 3.65, respectively.

Consider CGTCCAAGGCCATAGGAGGTCAGTGAAGACAGAT, for which the PBM binding z-score in assay [1] is 3.61; in assay [2] it was 2.74; in assay [3], 3.57; in assay [4], 0.911; in assay [5], 1.74; in assay [6], 3.89. Moreover, the PBM binding z-score in assay [7] stood at 1.18; in assay [8], 1.42.

Take TCTGCTAGGTCAACGATGGTTAGCTAATCTGCTA: the PBM binding z-score in assay [1] was determined as 2.99; in assay [2] it was 3.97; in assay [3], 5.29; in assay [4], 1.1; in assay [5] it was 2.75; in assay [6] it was 2.9. The PBM binding z-score is 0.466 in assay [7] and -0.391 in assay [8].

Consider ACTCGGAGGACAAAGGTCAGAGCTACGCCAGTGA, for which the PBM binding z-score in assay [1] amounted to 4.27; in assay [2], 5.92; in assay [3] it was 5.23; in assay [4], 1.08; in assay [5], 5.45; in assay [6], 3.35. Further, the PBM binding z-score in assay [7] was determined as 0.581; in assay [8] it was 1.03.

On to AATTCAGGGTCATCGTAGGCCAGAGTACGCACAG, for which the PBM binding z-score in assay [1] worked out at 3.87; in assay [2] it was 6.21; in assay [3] it was 5.46; in assay [4] it was 3.82; in assay [5] it was 7.13; in assay [6], 4.78. Moreover, the PBM binding z-score came to 2.24 in assay [7] and 4.01 in assay [8].

As for TAGCCTAGGTCATTGGGCCCGTATAGTACGCATC, the PBM binding z-score in assay [1] amounted to 2.73; in assay [2], 3.69; in assay [3], 4.06; in assay [4], 1.8; in assay [5] it was 2.68; in assay [6], 3.01. Further, the values for the PBM binding z-score in assay [7] and in assay [8] were 1.43 and 0.994, respectively.

GCTCGGAGGACAAGTTCAGAGCTTTGTCCGTAGA: the PBM binding z-score in assay [1] worked out at 1.38; in assay [2], 0.89; in assay [3], 1.25; in assay [4], 1.73; in assay [5] it was 0.198; in assay [6], 1.27. The figures for the PBM binding z-score in assay [7] and in assay [8] were -0.148 and 1.89, respectively.

TCTTGTAGATCAAAGATTAAGAAAGCCGAAGCCT: the PBM binding z-score in assay [1] is -1.12; in assay [2] it was 0.0193; in assay [3], -0.33; in assay [4] it was 0.517; in assay [5] it was 0.241; in assay [6], -0.201. Further, the results for the PBM binding z-score in assay [7] and in assay [8] were -0.962 and -0.417, respectively.

With GGAACGAGGGCAATGTTGATAGCATCTGTCGACG, the PBM binding z-score in assay [1] worked out at 0.983; in assay [2] it was 1.08; in assay [3] it was 1.66; in assay [4], 1.93; in assay [5], 0.843; in assay [6] it was 0.966. The results for the PBM binding z-score in assay [7] and in assay [8] were -0.016 and 0.72, respectively.

For TATACAGGGTCAAAGGCCAGAGGACGAATGTCGA, the PBM binding z-score is 3.52 in assay [1]; 5.92 in assay [2]; 5.44 in assay [3]; 2.95 in assay [4]; 7.17 in assay [5]; 3.5 in assay [6]. The results for the PBM binding z-score in assay [7] and in assay [8] were 0.968 and 2.9, respectively.

For TTACCAAGGCGAAAGGTCGTTGATGCACGCCTTG, the PBM binding z-score in assay [1] amounted to 1.7; in assay [2] it was 2.04; in assay [3], 1.11; in assay [4], 0.253; in assay [5], 2.66; in assay [6] it was 1.44. For the same sequence, the PBM binding z-score in assay [7] is -0.366; in assay [8] it was 1.13.

As for AGAATGAGGTTATTAGGATCAGGGAATTGCGGTC, the PBM binding z-score in assay [1] was 1.24; in assay [2], 1.4; in assay [3] it was 0.986; in assay [4] it was 2.16; in assay [5] it was 1.9; in assay [6] it was 2.35. The figures for the PBM binding z-score in assay [7] and in assay [8] were 1.11 and 1.87, respectively.

Take TCTACAGGGTCAAAGGCCAGAGTACGAATGTCGA: the PBM binding z-score in assay [1] was found to be 3.2; in assay [2] it was 5.47; in assay [3], 5; in assay [4] it was 3.16; in assay [5], 6.72; in assay [6] it was 3.48. The PBM binding z-score in assay [7] turned out to be 0.454; in assay [8] it was 2.55.

Regarding ATACCAAGGTGATCGTGAGGTGGTTGATACTAAC, the PBM binding z-score in assay [1] is 0.533; in assay [2], 0.588; in assay [3] it was 0.258; in assay [4] it was -0.212; in assay [5], 0.48; in assay [6], 1.61. The PBM binding z-score was determined as 0.979 in assay [7] and 0.166 in assay [8].

For the sequence AATACAGGGTCATCGTAGGCTAGAGTACGCACAG, the PBM binding z-score in assay [1] stood at 3.49; in assay [2], 5.66; in assay [3], 5.17; in assay [4], 3.57; in assay [5], 6.87; in assay [6] it was 4.05. The PBM binding z-score in assay [7] is 1.63; in assay [8], 4.03.

As to TCTGCTAGGTCAACGCTGGTCAGCTAATCTGCTA, the PBM binding z-score worked out at 3.46 in assay [1]; 4.21 in assay [2]; 5.26 in assay [3]; 0.991 in assay [4]; 2.33 in assay [5]; 3.52 in assay [6]. Besides, the PBM binding z-score is 0.43 in assay [7] and -0.576 in assay [8].
